Data taken from PubChem BioAssay (NCATS).
Records with an inconclusive call do not appear. Values without a mark were called inactive. Active and inactive are the calls of the source. The call rests on the fitted dose curve; in most records, active means well fitted inhibition curve with a large enough effect; inconclusive means small, poorly fitted or top-dose-only effect; inactive means no such curve, though single readings can be large or run the other way.

Test: BET inhibitor-based combinations targeting novel dependencies in MECOM-rearranged (r) AML: HNT-34 cell line (AID 2202234); further: nearly all actives have a fitted effect of over 35% in size;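 on viability (% of control): plate controls were vehicle wells for no effect and cell-free wells for full effect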
Settings: HNT-34 AML viability, CellTiter-Glo luminescence, 48 h; series mostly up to 46 µM; viability (% of control): at the top concentration
From the text: Ecotropic viral insertion site 1 (EVI1) is located on chromosome 3q26.2 as part of the MECOM (MDS and EVI1 complex) locus. Under normal hematopoiesis, EVI1 is a regulator of hematopoietic stem cell maintenance and self-renewal and EVI1 levels decrease as the cells differentiate. In approximately 5-10% of de novo acute myeloid leukemia (AML) EVI1 is aberrantly expressed, including Chromosomal inv(3)(q21;q26.2) or t(3;3)(q21;q26.2) alterations (MECOM-r) that account for about 50% of AML with EVI1 overexpression 31. AMLs with high levels of EVI1 have a poor prognosis and an overall survival time averaging between 10-14 months. EVI1 overexpression confers resistance in leukemia cells, highlighting the need to develop new targeted therapies for EVI1 overexpressing AMLs. Here, we performed an unbiased chemical drug screening by evaluating the single agent activity of a collection of 2,480 oncology-focused, approved and investigational drugs (NCATS Mechanism Interrogation Plates, MIPE v5.0) against a panel of seven AML cell lines. These included four MECOM-r cell-lines (AML-191, AML-194, UCSD-AML1 and HNT-34) and three non-MECOM-r AMLs (MV4-11, OCI-AML3 and SET-2). Exploiting the mechanistic redundancy built in the library, we identified target-level sensitivities in MECOM-r AML cells and relative activity as compared to other AML subtypes.
A collection of 2480 mechanistically annotated dugs (MIPE v5.0) was used to screen four 3q26.2 rearranged AML cell lines and three non-3q26.2 rearranged AML cell lines. This library purposely exploits redundancy by including multiple inhibitors of key onco-targets, while simultaneously encompassing mechanistic diversity, targeting more than 800 distinct mechanisms of action. Briefly, cells were seeded in 5 uL of growth media using a Multidrop Combi dispenser into 1536 well white polystyrene tissue culture treated plates (Corning) at a density of 500cells/well. For each cell-line, for each of the 2480 drugs in MIPE v5.0 library, an 11-point dose curve was generated via a 1536 pin-tool. Plates were incubated for 48 hr at standard incubator conditions, covered by a stainless steel gasketed lid to prevent evaporation. Cell viability was determined by luminescence based, Cell Titer Glo assay (Promega). In detail, 3 uL of Cell Titer Glo were added to each well and plates were incubated at room temperature for 15 min with a stainless-steel lid in place. Luminescence readings were taken using a Viewlux (PerkinElmer) with a 2 s exposure time per plate. Compound dose-response curves were normalized to DMSO and empty well controls on each plate. Quantitative drug activity data from dose-response curves was determined utilizing area Under the Curve (AUC) and Z-transformed AUC (Z-AUC, a mean-centering transformation applied to each individual cell-line screened).
Potency means the concentration at half of the fitted maximal effect.

Row | Structure (SMILES) | viability (% of control) | Potency
1 | O=C(NNc1ccccc1)c1ccncc1 | 110% | –
2 | CCCCCN(CCC12CC3CC(CC(C3)C1)C2)C(=O)NCCCc1ccncc1 | – | 16.6 µM (active)
3 | COc1ccccc1[C@H](c1cccc2ccccc12)[C@@](C)(C#N)C(=O)N1CCC(c2cccc(C(F)(F)F)c2)CC1 | – | 13.2 µM (active)
4 | N[C@@H]1CONC1=O | 91.6% | –
5 | NC(=O)C1CCCc2c1[nH]c1ccc(Cl)cc21 (stereo not given) | 110% | –
6 | COC(=O)N1CCN(Cc2cccc(NC(=O)Nc3ccc(C)nc3)c2F)CC1 | 95.2% | –
7 | Cc1[nH]c(=O)c(C#N)cc1-c1ccncc1 | 99.5% | –
8 | CC(C)Cc1ccc(C(C)C(=O)O)cc1 (stereo not given) | 107% | –
9 | COCCOc1ccc(N2CCN(CCn3ncc4c3nc(N)n3nc(-c5ccco5)nc43)CC2)cc1 | 111% | –
10 | CCOC(=O)c1c(C)n(C)c2ccc(O)cc12 | 97% | –
11 | CCCS(=O)c1ccc2nc(NC(=O)OC)[nH]c2c1 (stereo not given) | – | 13.2 µM (active)
12 | CC(C)c1cc(C(=O)N2Cc3ccc(CN4CCN(C)CC4)cc3C2)c(O)cc1O | – | 0.209 µM (active)
13 | OC(CCN1CCCCC1)(c1ccccc1)C1CC2C=CC1C2 (stereo not given) | 92.1% | –
14 | COC(=O)/C=C/C(=O)N(O)CCCCNCc1ccc(COC(=O)Nc2cccc3ccccc23)cc1 | – | 5.9 µM (active)
15 | Nc1ncnc2c1c(-c1cccc(OCc3ccccc3)c1)cn2C1CC(CN2CCC2)C1 (stereo not given) | – | 18.6 µM (active)
16 | Cc1cc(O)c2c(c1)C(=O)c1cccc(O)c1C2=O | 113% | –
17 | CC(=O)OCC(CCn1cnc2cnc(N)nc21)COC(C)=O | 101% | –
18 | CC1COC2(CCN(c3nc(=O)c4cc(C(F)(F)F)cc([N+](=O)[O-])c4s3)CC2)O1 (stereo not given) | 104% | –
19 | COC(=O)N1CC2(CC2)C[C@H](C(=O)NO)[C@H]1C(=O)N1CCN(c2ccccc2)CC1 | 92.2% | –
20 | CN(C)C1CCN(C(=O)c2ccc(NC(=O)Nc3ccc(-c4nc(N5CCOCC5)nc(N5CCOCC5)n4)cc3)cc2)CC1 | – | 0.118 µM (active)

Row | Structure (SMILES) | viability (% of control) | Potency
21 | CCC(=O)O[C@]1(C(=O)CCl)[C@@H](C)C[C@H]2[C@@H]3CCC4=CC(=O)C=C[C@]4(C)[C@@]3(F)[C@@H](O)C[C@@]21C | – | 20.9 µM (active)
22 | Cc1oncc1C(=O)Nc1ccc(C(F)(F)F)cc1 | – | 16.6 µM (active)
23 | c1cc(-c2cnn3cc(-c4ccc(N5CCNCC5)cc4)cnc23)c2cccnc2c1 | – | 11.8 µM (active)
24 | COc1cc(Nc2ncc3c(n2)-c2ccc(Cl)cc2C(c2c(F)cccc2OC)=NC3)ccc1C(=O)O | – | 1.18 µM (active)
25 | O=C(NOCC(O)CO)c1ccc(F)c(F)c1Nc1ccc(I)cc1F (stereo not given) | – | 0.209 µM (active)
26 | CCN(CC)CCCCNc1ncc2cc(-c3cc(OC)cc(OC)c3)c(NC(=O)NC(C)(C)C)nc2n1 | – | 8.33 µM (active)
27 | NC(N)=NC(N)=NCCc1ccccc1 | 96.7% | –
28 | CCOC(=O)[C@H](CCc1ccccc1)N[C@@H](C)C(=O)N1CCC[C@H]1C(=O)O | 97.9% | –
29 | Cc1cc(C(C)(C)C)c(O)c(C)c1CC1=NCCN1 | 99.5% | –
30 | Cc1nnc(NS(=O)(=O)c2ccc(N)cc2)s1 | 90.5% | –
31 | Cc1nc2c(-c3cnc(N)nc3)nc(N3CCOCC3)nc2n1C(C)C | – | 0.525 µM (active)
32 | Nc1ccccc1NC(=O)c1ccc(CNC(=O)OCc2cccnc2)cc1 | – | 2.35 µM (active)
33 | NC1=N[C@H]2[C@H](CS[C@H]2CCCCC(=O)O)N1 | 91.9% [at 15.6 µM] | –
34 | CNC1CCC(N(Cc2cccc(-c3ccncc3)c2)C(=O)c2sc3c(F)ccc(F)c3c2Cl)CC1 (stereo not given) | – | 20.9 µM (active)
35 | CC(C)OC(=O)C1=CN(C(=O)c2ccc(F)c(F)c2)CC(C)(C)c2c1[nH]c1ccccc21 | 106% | –
36 | COC(=O)Nc1nc2ccc(Sc3ccccc3)cc2[nH]1 | – | 0.525 µM (active)
37 | C[C@@H]1CN(c2c(F)c(N)c3c(=O)c(C(=O)O)cn(C4CC4)c3c2F)C[C@H](C)N1 | 95.5% | –
38 | CO[C@@H](C(=O)N1Cc2[nH]nc(NC(=O)c3ccc(N4CCN(C)CC4)cc3)c2C1)c1ccccc1 | – | 0.105 µM (active)
39 | CC(=O)OCC(=O)[C@@]12N=C(C)O[C@@H]1C[C@H]1[C@@H]3CCC4=CC(=O)C=C[C@]4(C)[C@H]3[C@@H](O)C[C@@]12C | 102% | –
40 | COc1cc2nccc(Oc3ccc(NC(=O)Nc4cc(C)on4)c(Cl)c3)c2cc1OC | – | 0.209 µM (active)
